High-throughput results deposited in PubChem BioAssay by several laboratories.
Sampled rows, rich in hits. Any-hit rate of the full collection: about 3.2%.
MsrA act = bovine methionine sulfoxide reductase A activation. actives 0.3% (n = 360,000). purified bovine MsrA, absorbance read-out. activation, % at 10.6 µM. AID 602163; in the data active = activation above about 7.5%;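 also: 0% = vehicle and 100% = reference activator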
rCAG RNA binder = binds r(CAG) RNA repeats | r(CAG) RNA repeat, TO-PRO-1 dye displacement fluorescence | inhibition, % at 3 µM | actives 1.3% (n = 370,000);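 active = inhibition above the plate cutoff, the mean of all test compounds on that plate plus 3 SD, cut at about 35% in these data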;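 also: 0% = DMSO alone and 100% = 100 µM mitoxantrone as full dye displacement; higher means more dye released from RNA so lower well fluorescence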
DSG3 Ab inh = inhibitors of pemphigus antibody binding to human desmoglein-3. binding (percent of control), % at 10 µM. actives 0.48% (n = 310,000). P32926. AID 588358. DSG3-coupled beads, scFv-anti-DSG3-GFP binding, flow cytometry; active compounds read low;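 active = binding more than 3 SD below its plate's average and above zero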;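 also: hits lower antibody fragment binding to DSG3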
MsrA inhibitor = inhibits bovine methionine sulfoxide reductase A | purified bovine MsrA, absorbance read-out | inhibition, % at 15.5 µM | actives 0.75% (n = 360,000) | AID 651718; in the data active = inhibition above about 4.5%;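 also: 0% = vehicle wells with enzyme and 100% = reference inhibitor wells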
NadD block = blocks S. aureus nicotinate mononucleotide adenylyltransferase; purified NadD enzyme, colorimetric absorbance read-out; inhibition, % at 20 µM; actives 0.78% (n = 360,000); AID 602399; in the data active = inhibition above about 26%
DAGLB inhibitor = diacylglycerol lipase beta (human) inhibition; inhibition, % at 5.17 µM; AID 504411; Q8NCG7; actives 0.059% (n = 340,000); HEK293T DAGLB membrane lysate, EnzChek fluorogenic substrate; in the data active = inhibition above about 34%;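 also: 0% = enzyme with vehicle and 100% = wells lacking enzyme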
Target sequence (Q8NCG7 whole entry, looked up): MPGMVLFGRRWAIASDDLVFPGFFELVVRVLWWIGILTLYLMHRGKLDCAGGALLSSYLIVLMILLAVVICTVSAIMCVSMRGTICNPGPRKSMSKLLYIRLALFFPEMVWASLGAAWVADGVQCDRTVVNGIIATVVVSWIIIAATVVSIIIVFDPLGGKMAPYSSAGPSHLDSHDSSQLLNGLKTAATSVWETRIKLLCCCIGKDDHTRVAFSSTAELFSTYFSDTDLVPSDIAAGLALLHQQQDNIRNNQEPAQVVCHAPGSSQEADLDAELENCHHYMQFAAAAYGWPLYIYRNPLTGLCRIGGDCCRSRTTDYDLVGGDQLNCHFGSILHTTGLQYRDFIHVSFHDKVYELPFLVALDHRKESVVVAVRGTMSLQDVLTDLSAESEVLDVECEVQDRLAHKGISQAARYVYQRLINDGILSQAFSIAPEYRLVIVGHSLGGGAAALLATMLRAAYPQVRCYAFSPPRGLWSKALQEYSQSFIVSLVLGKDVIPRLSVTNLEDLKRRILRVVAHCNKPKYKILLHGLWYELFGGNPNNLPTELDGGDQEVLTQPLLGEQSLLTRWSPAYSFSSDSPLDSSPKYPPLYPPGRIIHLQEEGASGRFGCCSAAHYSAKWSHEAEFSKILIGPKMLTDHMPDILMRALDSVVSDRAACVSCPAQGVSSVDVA
rCAG bind conf = r(CAG) RNA repeat binding, confirmation; AID 652065; shares compounds with rCAG RNA binder; TO-PRO-1 dye displacement fluorescence; actives 70% (n = 4,300); inhibition, % at 3 µM;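 active = inhibition above a per-plate cutoff, the mean inhibition of sample wells plus 3 SD, cut at about 35% in these data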;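 also: loss of TO-PRO-1 fluorescence as compound displaces dye from 1x1 AA loop RNA; 0% = DMSO only wells and 100% = 100 µM mitoxantrone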
DNA CAG counter = disrupts DNA CAG TO-PRO-1 complex, flagging rCAG hits; AID 652068; inhibition, % at 3 µM; shares compounds with rCAG RNA binder; d(CAG) DNA oligo TO-PRO-1 dye displacement, fluorescence; actives 94% (n = 4,300);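 active = inhibition above its plate's cutoff, the mean test-well inhibition plus 3 SD, cut at about 4.8% in these data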;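 also: 0% = DNA dye mix with DMSO and 100% = 100 µM mitoxantrone; hits displace the dye from DNA and so lower well fluorescence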
Active calls of the source: *.

Screening CCCCNC(=O)C1CCCN1C(=O)Nc1cc(C)cc(C)c1 (stereo unspecified) returned rCAG RNA binder 4.
For O=C(NCc1ccccc1)C(CCc1ccccc1)n1c(=O)c(-c2ccccc2)nc2ccccc21 (stereo unspecified) the results were rCAG RNA binder 11 and MsrA inhibitor 0.
`CCCC(C)NC(=O)CC1Oc2ccccc2NC1=O` (stereo unspecified) gave rCAG RNA binder 6.
Screening O=C(O)CCc1ccc(-c2ccccc2)n1NC(=O)c1sc2ccccc2c1Cl returned MsrA act -9, rCAG RNA binder 57*, DSG3 Ab inh 114, MsrA inhibitor -1, NadD block 3, DAGLB inhibitor 5, rCAG bind conf 32 and DNA CAG counter 11*.
Screening O=C1CC(=O)NC(SCC(=O)Nc2ccccc2[N+](=O)[O-])=N1 returned MsrA act 0, rCAG RNA binder 41*, DSG3 Ab inh 105, MsrA inhibitor 0, NadD block 10, DAGLB inhibitor 4, rCAG bind conf 52* and DNA CAG counter 24*.
For CC1CN(c2nc3ccccc3nc2SCC(=O)N2CCN(S(=O)(=O)c3ccccc3)CC2)CC(C)O1 (stereo unspecified) the results were rCAG RNA binder 9.
For O=C(N[C@H]1CC[C@@H]2SC[C@@H](C(=O)O)N2C1=O)OCC1c2ccccc2-c2ccccc21 the results were rCAG RNA binder 26.
For COC(=O)c1c(NC(=O)/C=C/C(=O)O)sc(C)c1-c1ccc(C(C)C)cc1 the results were MsrA act -2, rCAG RNA binder 52*, DSG3 Ab inh 96, MsrA inhibitor 2, NadD block 7, DAGLB inhibitor 17, rCAG bind conf 51* and DNA CAG counter 16*.
Screening O=C(O)COc1ccccc1/C=C1\SC(=S)N(NC(=O)c2ccccc2O)C1=O returned MsrA act -3, rCAG RNA binder 61*, DSG3 Ab inh 105, MsrA inhibitor 3, NadD block 0, DAGLB inhibitor 8, rCAG bind conf 42* and DNA CAG counter 10*.
COc1ccccc1/C=C/C=N/Nc1cccc(C(=O)O)c1 was read as MsrA act -3, rCAG RNA binder 36*, DSG3 Ab inh 102, MsrA inhibitor 4, NadD block -6, DAGLB inhibitor 4, rCAG bind conf 37* and DNA CAG counter 9.3*.
`O=C(NN=Cc1ccc(-c2ccccc2)cc1)c1cc(-c2ccc(Cl)cc2)n[nH]1` gave rCAG RNA binder 10.
Screening Nc1nc(N)c2nc(-c3ccccc3)c(N)nc2n1 returned MsrA act -6, rCAG RNA binder 2, DSG3 Ab inh 93, MsrA inhibitor 1, NadD block -6 and DAGLB inhibitor 3.
COc1ccccc1C1C(C(=O)c2cc3ccccc3o2)=C(O)C(=O)N1c1cc(C)on1 (stereo unspecified) was read as MsrA act -4, rCAG RNA binder 34, DSG3 Ab inh 131, MsrA inhibitor 1, NadD block 12 and DAGLB inhibitor 3.
Screening COc1cc(C)c(C(=O)Oc2cc(C)c(C(=O)O)c(O)c2C)c(OC)c1C returned MsrA act -3, rCAG RNA binder 52*, MsrA inhibitor -1, NadD block -1, DAGLB inhibitor 6, rCAG bind conf 55* and DNA CAG counter 17*.
Screening COC(=O)C1CN(Cc2cn(Cc3ccccc3)nn2)CCS(=O)(=O)N1Cc1ccc(OC)cc1 (stereo unspecified) returned rCAG RNA binder 3.
Screening COC(=O)c1sc(-c2ccc(C(C)(C)C)cc2)cc1NC(=O)CCC(=O)O returned MsrA act 1, rCAG RNA binder 72*, DSG3 Ab inh 103, MsrA inhibitor 2, NadD block 0, rCAG bind conf 72* and DNA CAG counter 29*.
